Measured values as given in PubChem BioAssay (NCATS).
Results filed as inconclusive are left out. Activity calls are given as the source filed them. Unless noted, calls come from the whole dose curve; as a rule, active = well fitted curve in the direction sought with a large enough effect; inconclusive = small, poorly fitted or top-dose-only effect, or another doubt; inactive = no such curve, though single readings can be large; an effect the other way counts as inactive or inconclusive.

How the values were obtained:
[1] = Cell Viability - Jurkat (AID 426;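 active = dose-dependent loss of cell ATP signal giving a full or clear fitted curve, ranked by lower potency value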; note: potency is the fitted concentration of half-maximal effect); details: qHTS
Procedure, shortened: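 Jurkat (clone E6-1, human T-cell leukemia) cells, 5000/well in complete medium, were exposed to compound for 40 hr at 37 °C. Viability was read as intracellular ATP by CellTiter-Glo luminescence; AC50 came from Hill fits of concentration-response data.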

[2] = Cell Viability - LYMP2-001 (AID 921); details: LYMP2-001 lymphoblastoid cell viability; series mostly up to 92.2 µM; note: nearly all actives have a fitted effect of over 70% in size
Procedure, shortened: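 CellTiter-Glo luminescence (intracellular ATP) after 24 hr compound exposure at 37 C, 2500 lymphoblastoid cells/well in complete medium. AC50 fitted with standard Hill equation; tetraoctylammonium bromide positive control.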

[3] = MultiTox-Fluor Cytotoxicity Assay - LYMP1-002 - Dead Cells (AID 960); details: LYMP1-002 lymphoblastoid cells, dead-cell protease fluorescence; series mostly up to 46.1 µM; note: nearly all actives have a fitted effect of over 60% in size
Procedure, shortened: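 Human lymphoblastoid cells (LYMP1-002), 2500/well in complete medium, were exposed to compounds for 16 hr at 37 C. Dead-cell protease activity was read as bis-AAF-R110 fluorescence (Ex/Em 485/520), normalized to DMSO and 15 uM tetraoctylammonium bromide; AC50 from Hill fits.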

[4] = Cell Viability - LYMP1-003 - Assay at 40 hr (AID 964); details: LYMP1-003 lymphoblastoid viability; series mostly up to 92.2 µM; note: nearly all actives have a fitted effect of over 60% in size
Procedure, shortened: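 Human lymphoblastoid LYMP1-003 cells, 2500/well in complete medium, rested 5 hr at 37 C, then exposed to compounds for 40 hr at 37 C. Viability read as intracellular ATP by CellTiter-Glo luminescence; AC50 from Hill fits of concentration-response data.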

[5] = Cell Viability - LYMP2-003 (AID 965); details: LYMP2-003 lymphoblastoid cell viability; series mostly up to 92.2 µM;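 note: cells exposed to compounds for 24 h before reading; nearly all actives have a fitted effect of over 50% in size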
Procedure, shortened: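 CellTiter-Glo luminescence (cellular ATP) after 24 h compound exposure at 37 C in complete medium; 2500 cells/well, 5 h settling beforehand. Concentration-response fitted to standard Hill equation for AC50. Tetraoctylammonium bromide served as positive control.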

[6] = Cell Viability - LYMP2-005 (AID 967); details: LYMP2-005 lymphoblastoid cell viability; series mostly up to 92.2 µM
Procedure, shortened: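 Steps: seed 2500 LYMP2-005 cells/well, incubate 5 h at 37 C, add compound, incubate 24 h at 37 C, add CellTiter-Glo, wait 30 min at RT, read luminescence. Concentration-response data fitted to Hill equation for AC50.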

[7] = Cell Viability - LYMP2-011 (AID 969); details: LYMP2-011 lymphoblastoid cells viability; series mostly up to 92.2 µM; note: nearly all actives have a fitted effect of over 60% in size
Procedure, shortened: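 Human lymphoblastoid cells (2500/well) were plated in complete medium, preincubated 5 hr at 37 C, then exposed to compounds for 24 hr at 37 C. Intracellular ATP was read by CellTiter-Glo luminescence, and AC50 came from Hill-equation concentration-response fits.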

[8] = Cell Viability - LYMP2-013 (AID 970); details: LYMP2-013 lymphoblastoid cells viability; series mostly up to 92.2 µM; note: nearly all actives have a fitted effect of over 55% in size
Procedure, shortened: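 Human lymphoblastoid cells, 2500/well, were preincubated 5 hr at 37 C, then treated with compounds for 24 hr at 37 C in complete medium. Intracellular ATP was read by CellTiter-Glo luminescence; AC50 from Hill-equation fits of concentration-response data.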

[9] = Cell Viability - LYMP2-017 (AID 972); details: LYMP2-017 lymphoblastoid cell viability; series mostly up to 92.2 µM; note: nearly all actives have a fitted effect of over 55% in size
Procedure, shortened: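 Human lymphoblastoid cells (2500/well) were seeded in complete medium, held 5 hr at 37 C, then exposed to compounds for 24 hr at 37 C. Intracellular ATP was read by CellTiter-Glo luminescence after 30 min at room temperature, with AC50 values from Hill-equation fits.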

[10] = Cell Viability - LYMP2-019 (AID 973); details: LYMP2-019 lymphoblastoid cell line viability; series mostly up to 92.2 µM; note: nearly all actives have a fitted effect of over 55% in size
Procedure, shortened: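 Human lymphoblastoid cells were seeded at 2500 cells/well, preincubated 5 hr at 37 C, then exposed to compounds for 24 hr at 37 C in complete medium. Intracellular ATP was measured by CellTiter-Glo luminescence; AC50 from Hill fits.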

[11] = Cell Viability - LYMP2-021 (AID 974); details: LYMP2-021 lymphoblastoid cells viability; series mostly up to 92.2 µM;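 note: compound exposure lasts 24 hours at 37 °C; nearly all actives have a fitted effect of over 55% in size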
Procedure, shortened: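 Human lymphoblastoid cells (2500/well) were preincubated 5 hr at 37 C, then exposed to compounds for 24 hr at 37 C in complete medium. Intracellular ATP was read by CellTiter-Glo luminescence; AC50 came from Hill-equation fits of concentration-response data.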

[12] = Cell Viability - LYMP2-023 (AID 975); details: LYMP2-023 lymphoblastoid cell viability; series mostly up to 92.2 µM
Procedure, shortened: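 Human lymphoblastoid cells (2500/well) were preincubated 5 hr at 37 C, then exposed to compounds for 24 hr at 37 C in complete medium. Cellular ATP was read by CellTiter-Glo luminescence, and AC50 came from Hill-equation fits.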

[13] = Cell Viability - LYMP2-010 (AID 981); details: LYMP2-010 lymphoblastoid cell viability, qHTS; series mostly up to 92.2 µM; note: nearly all actives have a fitted effect of over 55% in size
Procedure, shortened: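 Human lymphoblastoid LYMP2-010 cells (2500/well) were preincubated 5 hr at 37 C, then exposed to compounds for 24 hr at 37 C in complete medium. Intracellular ATP was measured by CellTiter-Glo luminescence after 30 min at room temperature; AC50 from Hill-fitted concentration-response.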

[14] = Cell Viability - LYMP2-014 (AID 983); details: LYMP2-014 lymphoblastoid cells, viability qHTS; series mostly up to 92.2 µM; note: nearly all actives have a fitted effect of over 50% in size
Procedure, shortened: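 Human lymphoblastoid cells (2500/well) were pre-incubated 5 hr at 37 C, then exposed to compounds in complete medium for 24 hr at 37 C. Intracellular ATP was read by CellTiter-Glo luminescence after 30 min at room temperature; AC50 from Hill fits.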

[15] = Cell Viability - LYMP2-016 (AID 984); details: LYMP2-016 lymphoblastoid cell viability, qHTS; series mostly up to 92.2 µM; note: nearly all actives have a fitted effect of over 55% in size
Procedure, shortened: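 qHTS, 1536-well: 2500 LYMP2-016 cells/well, 5 hr 37 C, compound added, 24 hr 37 C, CellTiter-Glo 30 min RT, luminescence. Tetraoctylammonium bromide positive control. AC50 via Hill fit.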

[16] = Cell Viability - LYMP2-020 (AID 986); details: series mostly up to 92.2 µM; note: nearly all actives have a fitted effect of over 55% in size
Procedure, shortened: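 Human lymphoblastoid cells, 2500/well, were pre-incubated 5 hr at 37 C, then exposed to compounds for 24 hr at 37 C in complete medium. Intracellular ATP was read by CellTiter-Glo luminescence, and AC50 was derived by Hill fitting of concentration-response data.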

[17] = Cell Viability - LYMP2-022 (AID 987); details: LYMP2-022 lymphoblastoid cell viability; series mostly up to 92.2 µM; note: nearly all actives have a fitted effect of over 55% in size
Procedure, shortened: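 Human lymphoblastoid cells, 2500/well, preincubated 5 hr at 37 C, then exposed to compounds over a concentration range for 24 hr at 37 C in complete medium. Viability read as intracellular ATP by CellTiter-Glo luminescence after 30 min at room temperature; AC50 from Hill fits.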

[18] = Cell Viability - LYMP2-024 (AID 988); details: LYMP2-024 lymphoblastoid cell viability; series mostly up to 92.2 µM; note: nearly all actives have a fitted effect of over 60% in size
Procedure, shortened: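 Human lymphoblastoid cells (2500/well) in complete medium were preincubated 5 hr at 37 C, then exposed to compounds for 24 hr at 37 C. Intracellular ATP was read by CellTiter-Glo luminescence; AC50 from Hill-equation fits of concentration-response data.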

[19] = qHTS assay for small molecule disruptors of the mitochondrial membrane potential - 1 hr assay (AID 651754; calls by dose curve; note: nearly all actives have a fitted effect of over 35% in size); details: series mostly up to 92.2 µM
Procedure, shortened: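 HepG2 cells, attached overnight at 37C, were exposed to compound or DMSO vehicle for 1 hr at 37C, 5% CO2, then stained with Mito-MPS dye for 30 min. Red aggregate versus green monomer fluorescence reports membrane potential.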

[20] = target: Tumor necrosis factor (Homo sapiens) (UniProt P01375); assay: qHTS assay to identify small molecules that stimulate Tumor Necrosis Factor-alpha (TNF-alpha) secretion (AID 651757; active = well fitted curve in the direction sought with a large enough effect in the signal ratio; the % refers to the signal ratio); details: Human cells, HTRF 665/615 ratio; series mostly up to 92.2 µM
Procedure, shortened: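 THP-1 cells were exposed to compounds for 17 hrs at 37 C, after which secreted TNF-alpha was measured by homogeneous HTRF (TR-FRET) using cryptate- and XL665-labeled anti-TNF-alpha antibodies, read after 3 hr at room temperature.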

Measured: Potency

Sequence of Tumor necrosis factor (Homo sapiens) (P01375 whole entry, looked up): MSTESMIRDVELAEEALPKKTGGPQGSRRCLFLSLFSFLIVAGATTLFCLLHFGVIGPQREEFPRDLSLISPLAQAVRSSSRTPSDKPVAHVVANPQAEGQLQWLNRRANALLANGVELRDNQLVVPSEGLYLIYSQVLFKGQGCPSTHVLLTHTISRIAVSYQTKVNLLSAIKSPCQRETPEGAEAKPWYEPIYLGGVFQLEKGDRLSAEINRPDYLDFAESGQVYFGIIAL

O=[N+]([O-])c1ccc(Cl)c(Cl)c1
inactive: [1] > 92 µM | [2] | [3] | [4] | [5] | [6] | [7] | [8] | [9] | [10] | [11] | [12] | [13] | [14] | [15] | [16] | [17] | [18] | [19] | [20]

ClC(Cl)=C(Cl)Cl
inactive: [1] > 92 µM | [2] | [3] | [4] | [5] | [6] | [7] | [8] | [9] | [10] | [11] | [12] | [13] | [14] | [15] | [16] | [17] | [18] | [19] | [20]

CC(=O)[O-].CC(=O)[O-].O.O.O.[Pb+2]
inactive: [1] > 92 µM | [2] | [3] | [4] | [5] | [6] | [7] | [8] | [9] | [10] | [11] | [12] | [13] | [14] | [15] | [16] | [17] | [18] | [19] | [20]

CCCC(=O)Cl
inactive: [1] > 92 µM | [2] | [3] | [4] | [5] | [6] | [7] | [8] | [9] | [10] | [11] | [12] | [13] | [14] | [15] | [16] | [17] | [18] | [19] | [20]

COc1ccc(N)cc1
inactive: [1] > 92 µM | [2] | [3] | [4] | [5] | [6] | [7] | [8] | [9] | [10] | [11] | [12] | [13] | [14] | [15] | [16] | [17] | [18] | [19] | [20]

Nc1c(Cl)c(Cl)nc(C(=O)O)c1Cl
inactive: [1] > 92 µM | [2] | [3] | [4] | [5] | [6] | [7] | [8] | [9] | [10] | [11] | [12] | [13] | [14] | [15] | [16] | [17] | [18] | [19] | [20]

CCOP(=S)(OCC)Oc1ccc([N+](=O)[O-])cc1
inactive: [1] > 92 µM | [2] | [3] | [4] | [5] | [6] | [7] | [8] | [9] | [10] | [11] | [12] | [13] | [14] | [15] | [16] | [17] | [18] | [20]

COc1ccc(C=O)cc1OC
inactive: [1] > 92 µM | [2] | [3] | [4] | [5] | [6] | [7] | [8] | [9] | [10] | [11] | [12] | [13] | [14] | [15] | [16] | [17] | [18] | [19]

S=C=Nc1cccc2ccccc12
inactive: [1] > 92 µM | [2] | [3] | [4] | [5] | [6] | [7] | [8] | [9] | [10] | [11] | [12] | [13] | [14] | [15] | [16] | [17] | [18] | [20]

N#CCCCl
inactive: [1] > 92 µM | [2] | [3] | [4] | [5] | [6] | [7] | [8] | [9] | [10] | [11] | [12] | [13] | [14] | [15] | [16] | [17] | [18] | [19] | [20]

Clc1nc(Cl)nc(Cl)n1
inactive: [1] > 92 µM | [2] | [3] | [4] | [5] | [6] | [7] | [8] | [9] | [10] | [11] | [12] | [13] | [14] | [15] | [16] | [17] | [18] | [19] | [20]

COC(=O)NC(=S)Nc1ccccc1NC(=S)NC(=O)OC
not listed: [1] | [4]
inactive: all other assays above

CCCCCCCC(=O)Cl
inactive: [1] > 92 µM | [2] | [3] | [4] | [5] | [6] | [7] | [8] | [9] | [10] | [11] | [12] | [13] | [14] | [15] | [16] | [17] | [18] | [19] | [20]

CCCSC(=O)Cl
inactive: [1] > 92 µM | [2] | [3] | [4] | [5] | [6] | [7] | [8] | [9] | [10] | [11] | [12] | [13] | [14] | [15] | [16] | [17] | [18] | [19] | [20]

CC(C)(C)OOC(C)(C)C
inactive: [1] > 92 µM | [2] | [3] | [4] | [5] | [6] | [7] | [8] | [9] | [10] | [11] | [12] | [13] | [14] | [15] | [16] | [17] | [18] | [19] | [20]
